Experimental data: ChEMBL document CHEMBL4513216, “Probing the Open Global Health Chemical Diversity Library for Multistage-Active Starting Points for Next-Generation Antimalarials” (ACS Infect Dis, 2020)
About 8,600 (12%) of roughly 69,000 compounds showed an effect of 50% or more. Shown is part of a subset that was picked to be rich in strong results.

What follows are molecules tested on Plasmodium berghei (assay: Screen against P. berghei liver stage (PbLuc), transformed with Luciferase, at 10uM). Conditions: tested at 10 uM.
Assay type: functional, HepG2

| Compound | INHIBITION |
| --- | --- |
| COCCCSc1ccc(NCc2ccc(C)cn2)cc1 | 72.2% |
| CN(C)CC(Nc1nc(N)nc2c1CCNCC2)c1ccccc1 (stereo not given) | 72.7% |
| CC(=O)N1CCCC2(CCN(C(=O)c3ccc(Cl)c(C(F)(F)F)c3)C2)C1 (stereo not given) | 32.2% |
| CCS(=O)(=O)N1CCC2(CN(C(=O)c3cn(C)cn3)C2)C1 | -28.2% |
| CC(C)n1cnc2c1C(C(=O)NCCO)N(Cc1ccccc1)CC2 (stereo not given) | -18.4% |
| CC(NCc1cccc2c1OCCO2)c1cc2c(cc1Br)OCCO2 (stereo not given) | 4.15% |
| O=C(CC1CC1)N1CCC2(CCCN(CCOc3ccccc3)C2)C1 (stereo not given) | 27.2% |
| OCC1CCN(Cc2cc3c(cc2Br)OCCO3)CC1 | 34.5% |
| CCCc1cc(=O)[nH]c(-n2nc(C3CC3)cc2N)n1 | 94% |
| CC(C)N1CCC(NC(=O)c2cn(-c3ccc(F)cc3)nn2)C1 (stereo not given) | 23.7% |
| COc1cc(C(=O)Nc2nc(C)no2)cc(Cl)c1OC | 77% |
| CCC1CCC(CNC(=O)c2c[nH]c(=O)c(Cl)c2)CC1 (stereo not given) | 4.35% |
| CC(C)c1noc(CCC(=O)NC(C)c2nnc3n2CCCCC3)n1 (stereo not given) | 11.8% |
| CSCc1cc(C(=O)NC2(C#N)CCSC2)ccc1F (stereo not given) | -77.6% |
| CC(NC(=O)CCC1CCCCC1)c1nnc2n1CCC2 (stereo not given) | -31.8% |
| CC(C)C[C@H](N)C(=O)N1CC2(CCNCC2)c2cc(Cl)ccc21 | -28.2% |
| COc1cccc(N2CCN(Cc3ccc4[nH]ccc4c3)CC2=O)c1 | 10.2% |
| CCCn1nc2c(cc1=O)CN(C(C)C(=O)Nc1nccs1)CC2 (stereo not given) | 29.4% |
| Cc1cnn(CC2CN(Cc3nc(-c4ccsc4)no3)CCO2)c1 (stereo not given) | 49.75% |
| O=C(Cn1cccn1)Nc1ccc(N2CCCCC2)cc1 | 50.2% |
| CC(C)(C(=O)NCC(=O)NC1CC1)c1ccccc1F | 19.4% |
| Cc1nc(CCNC(Cc2ccncc2)C(F)(F)F)cs1 (stereo not given) | 59.3% |
| CC(=O)NC1CCCN(C(=O)Nc2cnc3c(cnn3C(C)C)c2)C1 (stereo not given) | 4.31% |
| CN1CCN(c2cc(CNC(=O)c3cnccn3)ccn2)CC1 | 35.3% |
| Cc1cccc(S(=O)(=O)NCC(C)(C)CC(C)O)c1C#N (stereo not given) | 18.8% |
| CN(C)C(=O)CN1CCC2(COCc3cnc(N4CCOCC4)nc32)C1 (stereo not given) | 19.4% |
| CC(C)CN1CCNC(=O)C12CCN(C(=O)c1ccccn1)CC2 | 50.7% |

| Compound | INHIBITION |
| --- | --- |
| CCn1ccnc1C1CCN(Cc2cccc(C)n2)CC1 | 24.2% |
| Cn1cc(N2CC3(CCN(Cc4nccn4C)C3)CC2=O)cn1 (stereo not given) | 14.8% |
| CN(C)C1(C(=O)NC2CCC(Oc3ccccc3C#N)CC2)CCC1 (stereo not given) | 67.4% |
| CS(=O)(=O)NC1CC2(CCN(CC3CC3)CC2)Oc2ccccc21 (stereo not given) | 19.4% |
| Cc1ccc(CN2CCn3c(C(=O)N(C)C)cnc3C2)s1 | 42.1% |
| O=C(c1cccc(Cl)c1)N1CC[C@H]2[C@H]1CCN2CC1CCOCC1 | 30.1% |
| O=c1ccc(-c2cccs2)nn1CN1CCN(C2CCS(=O)(=O)C2)CC1 (stereo not given) | -4.52% |
| c1cc(-c2ccc3nc(C4CCN(CC5CC5)CC4)nn3c2)ccn1 | 47.9% |
| O=C(Cc1ccc2c(c1)OCCO2)NC1CCCCC1 | -53.2% |
| Cc1nc(CN2CCOC3(CCCC3)C2)no1 | 42.5% |
| Cc1nc(C2CCN(C(=O)c3cnc(N(C)C)nc3)CC2)c2sccn12 | -4.82% |
| Cc1c(-c2cnn(C)c2)nc(N)c(C#N)c1-c1ccc(CO)o1 | 88% |
| Cc1nn(C)c2c(NCc3ccc(F)cc3)nc(C3CC3)nc12 | 56.9% |
| COc1cccc(C2=CCN(CCN3CCOC3=O)CC2)c1 | 9.37% |
| COc1ccc(CNC(=O)Nc2ccc(=O)n(C)c2)cc1 | 29% |
| Cc1nc(-c2cccnc2)ncc1C(=O)N1CCCCC(N)C1 (stereo not given) | 55.6% |
| c1cc(NCc2ccncc2)nc(C2CCCNC2)c1 (stereo not given) | 18.4% |
| CC(=O)Nc1nc(C(=O)N2CCCC(c3cc(C)[nH]n3)C2)cs1 (stereo not given) | 22.3% |
| Nc1cc2c(nn1)CCN(C(=O)CCc1ccc3c(c1)OCO3)C2 | 32.9% |
| CN(Cc1ccc(Cl)s1)C(=O)CN(C)C1CCc2ccccc21 (stereo not given) | 82.5% |
| CCN(Cc1ccc(C(C)=O)cc1)CC1CCOCC1 | 14.6% |
| Cc1ccoc1C(=O)N1CC[C@H]2[C@H](C[C@@H](CN3CCCC3)N2C)C1 | 47.4% |
| CN1C(=O)CCC12CCCN(C(=O)c1ccncc1F)C2 (stereo not given) | -12.2% |
| CC(C#N)CN(C)Cc1nc2c(cnn2C)c(=O)[nH]1 (stereo not given) | 5.72% |
| CCn1cc(NC(=O)NCCN2CCc3ccccc3C2)cn1 | 17.5% |
| COCc1ccc(C(=O)N2CCCN(Cc3cscn3)CC2)cc1 | 27.4% |
| CCS(=O)(=O)N1Cc2nnn(C)c2C(COCCN(C)C)C1 (stereo not given) | 48.2% |

| Compound | INHIBITION |
| --- | --- |
| COc1cc(-n2cccc2)c(Cl)cc1C(N)=O | -90.8% |
| CCOCC1CN(CCN2CCCCC2)Cc2cnn(C)c21 (stereo not given) | 36.9% |
| CCc1ccc(C2COCCN2C(=O)Nc2ccc(C(N)=O)c(Cl)c2)o1 (stereo not given) | 78.3% |
| CC(=O)c1cccc(-n2nc(C(C)=O)c(C(C)=O)c2C)c1 | 0.325% |
| CCCN1CCC(c2nc3ccc(-c4ccccc4)cn3n2)CC1 | 54.8% |
| Cc1ccccc1OC1CCN(CC(=O)Nc2cnn(C)c2C)CC1 | 33.2% |
| CN1CCCCC1c1ncc2c(n1)CCN(Cc1ccccc1Cl)C2 (stereo not given) | 51.7% |
| Cn1cc(C[C@H]2[C@H](O)CCN2CC2CC2)cn1 | 18.8% |
| COc1ccc(C2Nc3cc(Cl)ccc3C3=NCCN32)cc1CO (stereo not given) | 46% |
| CC(C)C(=O)N1CCN(Cc2csc(-c3ncccn3)n2)CC1 | 41.8% |
| COCc1nc(C(=O)N2CCCC(n3ccnc3C)C2)cs1 (stereo not given) | -23.9% |
| Cc1[nH]c2ccccc2c1-c1ccnc(N[C@@H](CO)C(C)C)n1 | 36.7% |
| O=C(NC1CCCN(c2ncccn2)C1)c1ccoc1 (stereo not given) | -6.32% |
| CCn1cc(CN2C[C@@H]3CC[C@H]2CN(C(=O)C2CCC2)C3)cn1 | 4.15% |
| O=C(c1ncn2c1CNS(=O)(=O)c1ccccc1-2)N1CCCCC1 | 7.24% |
| CCC(=O)N1CCC2(CCC(N3CCCC3)c3ccccc32)CC1 (stereo not given) | 40.8% |
| COc1cc(CN2CC[C@@]3(CCCO3)[C@@H](O)C2)ccc1F | 44.9% |
| Cc1nc(-c2cccc(N3CCC(NC4CCOCC4)CC3)c2)cs1 | 37.7% |
| CCC(=O)Nc1ncn(Cc2cccnc2)n1 | 61.2% |
| c1cnc(NCc2cncc3c2CCN(CC2CC2)C3)nc1 | 48.4% |
| Cn1ccnc1CN1CCN(Cc2noc(C3CC3)n2)CC1 | -15.5% |
| CN(C)Cc1nn(C)c2c1CN(C(=O)Nc1cccc(F)c1)C2 | -36.2% |
| Cc1ccc(N(C)[C@@H]2CC[C@@H]3CN(C(=O)CC4CCOCC4)C[C@@H]32)nn1 | -16% |
| CN(Cc1cccnc1)C1CC2(CCN(C(=O)c3ccnnc3)CC2)C1 | 53.9% |
| CC(=O)N1CCC(NC(=O)c2cc(Cl)ccc2O)CC1 | 61% |
| CC(C)c1nccn1C1CCCN(C(=O)c2cn3cccnc3n2)C1 (stereo not given) | 1.78% |
| Fc1ccc(Cn2ncc3c2CN(c2noc(C4CC4)n2)C3)cc1 | 33.3% |

| Compound | INHIBITION |
| --- | --- |
| COc1cccc(-c2noc(C3CCN(Cc4ccccc4C)C3)n2)c1 (stereo not given) | 45.6% |
| COc1ccccc1OCCCc1cc(C#N)ccn1 | 45.7% |
| c1cnnc(N2CCCC2CNCc2nc(-c3ccco3)no2)c1 (stereo not given) | 30.42% |
| CCC(=O)NC(Cc1cc(N(C)C)nc(C2CC2)n1)c1ccccc1 (stereo not given) | 33.8% |
| COCC(=O)NC[C@]12COC[C@H]1CN(Cc1ccc3c(c1)OCO3)C2 | 0.453% |
| Cc1oncc1C(=O)NCC1(O)CCc2ccccc2C1 (stereo not given) | 67.1% |
| CC(=O)c1ccc(N2CCC3(CCC(=O)N(CCCO)C3)CC2)nc1 | 30.9% |
| COCCCN(CCOC)C(=O)Nc1ccc(C)cc1C | 7.9% |
| CCc1nc(CN(C)C2CCN(Cc3ccc(Cl)s3)C2)no1 (stereo not given) | 36.4% |
| CN(C)CC(=O)N1CCOC2(CCCN(c3ncccc3F)C2)C1 (stereo not given) | 21.8% |
| Nc1cc2c(nn1)CCN(C(=O)Cc1ccc3c(c1)CCCC3)C2 | 8.4% |
| CN(Cc1ccccc1CNC(=O)C1CNC(=O)N1)C1CCCCC1 (stereo not given) | 57.7% |
| Cc1cccc(C(C)(C)CNc2cn[nH]c(=O)c2Cl)c1 | -5.92% |
| CCOCCN1CCN(C(C)c2nc(C3CC3)no2)CC1 (stereo not given) | 0.55% |
| COC(=O)C1CN(Cc2ccn(-c3ccc(F)cc3)n2)CCO1 (stereo not given) | -173% |
| CC(C)N1CCC2(CCCN(C(=O)c3cncn3C)C2)CC1 | 23.1% |
| CN(C)c1cc(C2CCCN(S(=O)(=O)c3cn[nH]c3)C2)ccn1 (stereo not given) | 85.7% |
| Cc1nn(C)c2c(NCc3ccncc3)nc(C3CC3)nc12 | -6.91% |
| Cc1ccc(-c2noc([C@@H]3Cc4nc[nH]c4CN3)n2)cc1 | 36.2% |
| CC(=O)NC1CCN(c2ccnc(C3CCNCC3)c2)CC1 | 2.55% |
| Cc1ccc(-c2nn(-c3cccc(F)c3)cc2CN(CCO)CCO)o1 | 27.4% |
| CCOCC(=O)NC1(c2cccc(Br)c2)CC1 | 45.1% |
| c1ccc(COC2CCN(Cc3cc4n(n3)CCCNC4)CC2)nc1 | 37.9% |
| CC(=O)N(Cc1ncc(C)o1)C1CCN(CCc2ccncc2)C1 (stereo not given) | 12.7% |
